Here are results for eight compounds from PubChem BioAssay.

Assay [1] in a line: hit retest on RPL19A-GFP reporter strain – cell-based, S. cerevisiae, flow cytometry, cherry picks, mother/daughter gates, confirmation (AID 2270;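 active = GFP response below 50% of the DMSO control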). The following applies: 3 h, at 10 µM, stronger effect = lower value, 100 = same GFP as DMSO wells.
Assay [2] in a line: yeast TOR pathway reporter LAP4-GFP change – cell-based, cherry picks, flow cytometry, mother/daughter gates, confirmation (AID 2271;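 active = GFP response above 150% of the DMSO control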;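 note: ratio of sample to DMSO plate mean so 100% equals DMSO level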). The conditions noted are these: S. cerevisiae LAP4-GFP strain, 3 h, at 10 µM, stronger effect = higher value, 100 means same as DMSO control.
Assay [3] can be described thus: TOR pathway reporter MEP2-GFP, retest of hits – S. cerevisiae, flow cytometry GFP, cherry picks, confirmation (AID 2272;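 active = GFP response above 150% of the DMSO control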;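 note: ratio of well signal to plate DMSO mean so 100% equals DMSO level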). The following applies: S. cerevisiae MEP2-GFP strain, 3 h, at 10 µM, stronger effect = higher value. A general note: A flow cytometer gives signals particle by particle.
Assay [4] can be described thus: yeast AGP1-GFP fluorescence change, single-dose – cell-based, flow cytometry, S. cerevisiae, cherry picks, confirmation (AID 2273).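 Note: median GFP channel fluorescence over the whole cell population gate.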 The following applies: S. cerevisiae AGP1-GFP strain, 3 h, at 10 µM.
Assay [5] is described as follows: TOR pathway CIT2 reporter hit retest – S. cerevisiae, GFP fusion, cherry picks, mother/daughter gates, confirmation (AID 2274). The following applies: S. cerevisiae CIT2-GFP strain, flow cytometry, 3 h, at 10 µM, stronger effect = higher value.
A short description of assay [6]: reduced mouse 2C T cell binding to pMHC/ICAM-1 vesicles – MLPCN validation set, flow cytometry, LFA-1/ICAM-1 modulator project, pilot screen (AID 2523;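 active = response below a set limit, under 55% cells CD8-positive and vesicle-bound, and CD8 cells' 90th-percentile brightness under 279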;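 for vesicle binding response: mean PE anti-B7-1 fluorescence of CD8+ cells relative to row control; 100% = QL9-loaded vesicles with DMSO vehicle in the same plate row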). The conditions noted are these: 2C mouse CD8+ T cells, at 7 µM, stronger effect = lower value; double positive events: measured here: CD8+/vesicle+ event percentage.
For assay [7], the target named is Integrin beta-1 (Homo sapiens) + Integrin alpha-4 (Homo sapiens) (UniProt P13612+P05556). As to the kind of experiment: alpha4beta1 integrin LIBS antibody binding reduction – U937 cells, HUTS-21 mAb, flow cytometry, validation set, VLA-4 allosteric modulator project, pilot screen (AID 2674;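 active = inhibition above 50%, about 3 SD of the validation set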;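 note: antibody binding induced by the VLA-4 ligand LDV present at three times its Kd; 0% = LDV ligand with antibody and no compound and 100% = antibody without LDV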). The conditions noted are these: HUTS-21 LIBS mAb binding, at 6.7 µM, stronger effect = higher value, binding induced by LDV ligand.
Integrin beta-1 (Homo sapiens) + Integrin alpha-4 (Homo sapiens), sequence (P05556 whole entry, looked up): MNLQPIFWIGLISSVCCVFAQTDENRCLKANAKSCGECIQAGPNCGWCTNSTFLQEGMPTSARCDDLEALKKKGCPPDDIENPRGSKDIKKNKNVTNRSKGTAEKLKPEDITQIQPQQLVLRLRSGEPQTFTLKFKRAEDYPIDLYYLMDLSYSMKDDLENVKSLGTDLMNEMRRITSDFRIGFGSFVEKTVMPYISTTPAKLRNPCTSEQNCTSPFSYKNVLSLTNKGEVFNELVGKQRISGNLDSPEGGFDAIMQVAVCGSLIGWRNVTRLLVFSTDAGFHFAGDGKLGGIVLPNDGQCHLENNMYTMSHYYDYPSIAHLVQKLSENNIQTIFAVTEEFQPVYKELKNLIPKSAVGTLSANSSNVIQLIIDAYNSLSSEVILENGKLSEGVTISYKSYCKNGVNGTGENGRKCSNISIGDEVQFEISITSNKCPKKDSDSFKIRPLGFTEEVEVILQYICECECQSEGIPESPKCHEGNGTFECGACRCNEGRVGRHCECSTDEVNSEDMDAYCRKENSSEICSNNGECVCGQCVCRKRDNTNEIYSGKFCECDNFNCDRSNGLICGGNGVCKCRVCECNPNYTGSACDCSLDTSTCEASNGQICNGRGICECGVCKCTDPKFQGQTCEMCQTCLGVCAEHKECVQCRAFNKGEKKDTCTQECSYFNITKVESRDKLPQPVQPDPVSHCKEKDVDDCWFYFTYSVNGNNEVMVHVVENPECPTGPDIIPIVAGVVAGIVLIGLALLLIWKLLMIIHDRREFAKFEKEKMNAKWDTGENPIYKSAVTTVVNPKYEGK
Integrin beta-1 (Homo sapiens) + Integrin alpha-4 (Homo sapiens), sequence (P13612 whole entry, looked up): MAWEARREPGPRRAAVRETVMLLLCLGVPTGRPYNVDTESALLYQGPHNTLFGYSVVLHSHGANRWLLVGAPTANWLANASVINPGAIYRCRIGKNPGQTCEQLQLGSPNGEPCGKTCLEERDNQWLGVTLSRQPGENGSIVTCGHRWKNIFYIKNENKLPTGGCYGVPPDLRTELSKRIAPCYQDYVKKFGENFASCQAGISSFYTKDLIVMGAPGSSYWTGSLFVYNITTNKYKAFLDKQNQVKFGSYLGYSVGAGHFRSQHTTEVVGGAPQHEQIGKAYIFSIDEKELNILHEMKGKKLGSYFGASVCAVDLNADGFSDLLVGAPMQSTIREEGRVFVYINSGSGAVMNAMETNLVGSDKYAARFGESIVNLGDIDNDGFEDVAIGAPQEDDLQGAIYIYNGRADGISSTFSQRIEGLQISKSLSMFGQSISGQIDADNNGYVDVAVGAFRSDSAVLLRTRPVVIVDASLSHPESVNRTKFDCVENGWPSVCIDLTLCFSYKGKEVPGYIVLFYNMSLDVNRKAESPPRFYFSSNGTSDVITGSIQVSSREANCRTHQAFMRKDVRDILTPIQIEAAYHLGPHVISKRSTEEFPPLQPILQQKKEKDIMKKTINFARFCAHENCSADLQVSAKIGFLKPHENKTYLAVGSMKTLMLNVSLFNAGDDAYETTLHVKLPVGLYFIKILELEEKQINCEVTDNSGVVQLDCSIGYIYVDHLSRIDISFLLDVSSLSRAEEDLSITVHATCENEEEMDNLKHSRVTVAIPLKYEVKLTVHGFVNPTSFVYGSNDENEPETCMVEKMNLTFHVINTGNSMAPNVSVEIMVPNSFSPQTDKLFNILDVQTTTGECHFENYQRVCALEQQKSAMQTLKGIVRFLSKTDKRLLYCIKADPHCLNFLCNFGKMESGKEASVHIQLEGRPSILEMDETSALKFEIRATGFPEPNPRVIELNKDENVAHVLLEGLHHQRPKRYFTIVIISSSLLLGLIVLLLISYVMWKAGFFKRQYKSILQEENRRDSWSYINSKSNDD

The nature of assay [8]: calorie-restriction mimetic ROS inhibitors, yeast – validation compound set, pilot screen (AID 2706;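 active = superoxide response below 65% of plate, a cut near 3 SD across the whole screen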;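 note: yeast exposed to compound for one week at 30 degrees C before staining; 100% = mean of all compound wells on the same plate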). The following applies: S. cerevisiae aging, superoxide DHE fluorescence; at 10 µM, stronger effect = lower value.
Assay [9] addresses Beta-adrenergic receptor kinase 1 (Homo sapiens) (UniProt P25098). As to the kind of experiment: GRK2 binders displacing RNA aptamer, biochemical, validation, human GRK2, bead flow cytometry (AID 488806;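 active = aptamer binding inhibition above 30%, about 3 SD of noise from non-fluorescent compounds; inactive = inhibition at or below 30%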). The following applies: bead-bound GRK2, FAM-aptamer displacement, at 10 µM, stronger effect = higher value.
Assay [10] deals with Beta-2 adrenergic receptor (Homo sapiens) (UniProt P07550). As to the kind of experiment: agonist-induced loss of surface beta2AR – cell-based, FAP fluorogen, flow cytometry, validation set, pilot screen (AID 504459;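 active = percent response above 42, roughly 3 SD of non-fluorescent test compounds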;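 note: agonist-driven loss of surface beta2AR via internalization measured by FAP dye flow cytometry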). The conditions noted are these: Am2.2-beta2AR cells, at 10 µM, stronger effect = higher value.
Beta-2 adrenergic receptor (Homo sapiens), sequence (P07550 whole entry, looked up): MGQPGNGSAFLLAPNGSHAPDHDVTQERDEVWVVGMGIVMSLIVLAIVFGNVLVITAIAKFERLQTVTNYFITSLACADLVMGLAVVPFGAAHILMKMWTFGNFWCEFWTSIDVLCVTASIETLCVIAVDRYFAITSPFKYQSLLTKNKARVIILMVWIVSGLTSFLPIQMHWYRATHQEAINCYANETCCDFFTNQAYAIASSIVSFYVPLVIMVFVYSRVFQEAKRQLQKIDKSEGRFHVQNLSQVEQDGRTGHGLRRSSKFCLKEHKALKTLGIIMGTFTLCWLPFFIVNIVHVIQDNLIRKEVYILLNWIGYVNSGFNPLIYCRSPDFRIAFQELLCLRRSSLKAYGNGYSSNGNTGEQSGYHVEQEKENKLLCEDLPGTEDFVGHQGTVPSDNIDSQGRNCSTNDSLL
Assay [11] deals with AP-2 complex subunit beta (Homo sapiens) (UniProt P63010). Put plainly: beta-arrestin/AP2 interaction blockers – biochemical, validation set, GST-AP2 beads, flow cytometry, pilot screen (AID 504541;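 active = inhibition above 54%, about 3 SD of non-fluorescent compounds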;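 note: AP2 carries R879A mutation and is captured from E. coli lysate; bead-bound FITC arrestin peptide fluorescence measuring arrestin peptide binding to AP2; 0% = DMSO wells and 100% = excess unlabeled arrestin peptide control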). The conditions noted are these: FITC arrestin peptide, at 10 µM, stronger effect = higher value, AP2 beta2 appendage fragment, R879A mutant.
AP-2 complex subunit beta (Homo sapiens), sequence (P63010 whole entry, looked up, the tested form may be a part, one chain of several): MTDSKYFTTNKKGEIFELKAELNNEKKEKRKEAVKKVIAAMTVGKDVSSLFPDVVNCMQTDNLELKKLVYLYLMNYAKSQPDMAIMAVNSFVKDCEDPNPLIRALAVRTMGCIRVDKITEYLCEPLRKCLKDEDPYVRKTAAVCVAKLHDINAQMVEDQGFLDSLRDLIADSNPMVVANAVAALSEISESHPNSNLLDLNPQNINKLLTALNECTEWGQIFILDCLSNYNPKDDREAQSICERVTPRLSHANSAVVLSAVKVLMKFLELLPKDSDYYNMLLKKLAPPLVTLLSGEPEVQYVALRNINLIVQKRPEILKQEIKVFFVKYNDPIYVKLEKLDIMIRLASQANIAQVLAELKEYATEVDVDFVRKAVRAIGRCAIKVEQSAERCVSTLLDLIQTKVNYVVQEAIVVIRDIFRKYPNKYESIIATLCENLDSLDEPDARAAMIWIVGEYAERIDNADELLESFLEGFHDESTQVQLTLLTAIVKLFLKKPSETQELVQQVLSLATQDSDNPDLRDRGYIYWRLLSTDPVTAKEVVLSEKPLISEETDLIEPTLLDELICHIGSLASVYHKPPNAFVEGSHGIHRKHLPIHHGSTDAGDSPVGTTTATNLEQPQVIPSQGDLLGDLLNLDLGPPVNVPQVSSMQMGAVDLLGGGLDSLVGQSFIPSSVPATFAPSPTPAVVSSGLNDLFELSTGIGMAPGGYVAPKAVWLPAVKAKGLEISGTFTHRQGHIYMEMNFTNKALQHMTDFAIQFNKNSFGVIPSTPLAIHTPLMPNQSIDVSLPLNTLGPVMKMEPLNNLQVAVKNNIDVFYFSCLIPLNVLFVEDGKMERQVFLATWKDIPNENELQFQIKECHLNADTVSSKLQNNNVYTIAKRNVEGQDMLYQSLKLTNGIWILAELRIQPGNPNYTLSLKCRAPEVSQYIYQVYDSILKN
Assay [12] is described as follows: cytosolic pH regulators acting via V-ATPase – S. cerevisiae, pHLuorin, HTS validation (AID 504600; in the data active = response above about 15%;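 note: plate controls were DMSO for no effect and reference compound for full effect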). The following applies: V-ATPase proton transport, at 10 µM, stronger effect = higher value.
The subject of assay [13] is anti-desmoglein-3 scFv antibody binding to human DSG3. Put plainly: blockers of pathogenic pemphigus antibody–desmoglein-3 binding – biochemical, validation compound set, bead-based, flow cytometry, pilot screen (AID 588368;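 active = binding below the plate cutoff, the plate median minus 3 SD, with a reading above zero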;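 note: signal is the median channel fluorescence of bead-bound GFP antibody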). The following applies: Protein G beads, DSG3-Fc, scFv-GFP binding, at 10 µM, stronger effect = lower value.
A short description of assay [14]: Nile Red efflux blockade in pump-expressing yeast – validation compound set, multiplex, phenotypic, pilot screen (AID 588506;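 active = efflux inhibition above 0.42, the validation set average plus 4 SD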;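 note: Nile Red retained in cells so higher fluorescence means more efflux inhibition; 0 = negative control wells and 1 = enniatin B 25 µM full block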). The conditions noted are these: S. cerevisiae pump-expressing triplex, Nile Red efflux flow cytometry; at 10 µM; stronger effect = higher value; the pumps come from Candida albicans.
For assay [15], the target named is ATP-binding cassette sub-family B member 6 (Homo sapiens) (UniProt Q9NP58). As to the kind of experiment: blockers of ABCB6-driven porphyrin uptake – K562-ABCB6 cells, flow cytometry, validation set, pilot screen (AID 588550;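 active = inhibition above the screen-wide mean plus 3 SD, about 51%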;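 note: 0% = DMSO wells and 100% = benzethonium chloride 70 µM positive control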). The conditions noted are these: K562-ABCB6 porphyrin accumulation, 1 h, at 10 µM, stronger effect = higher value.
ATP-binding cassette sub-family B member 6 (Homo sapiens), sequence (Q9NP58 whole entry, looked up): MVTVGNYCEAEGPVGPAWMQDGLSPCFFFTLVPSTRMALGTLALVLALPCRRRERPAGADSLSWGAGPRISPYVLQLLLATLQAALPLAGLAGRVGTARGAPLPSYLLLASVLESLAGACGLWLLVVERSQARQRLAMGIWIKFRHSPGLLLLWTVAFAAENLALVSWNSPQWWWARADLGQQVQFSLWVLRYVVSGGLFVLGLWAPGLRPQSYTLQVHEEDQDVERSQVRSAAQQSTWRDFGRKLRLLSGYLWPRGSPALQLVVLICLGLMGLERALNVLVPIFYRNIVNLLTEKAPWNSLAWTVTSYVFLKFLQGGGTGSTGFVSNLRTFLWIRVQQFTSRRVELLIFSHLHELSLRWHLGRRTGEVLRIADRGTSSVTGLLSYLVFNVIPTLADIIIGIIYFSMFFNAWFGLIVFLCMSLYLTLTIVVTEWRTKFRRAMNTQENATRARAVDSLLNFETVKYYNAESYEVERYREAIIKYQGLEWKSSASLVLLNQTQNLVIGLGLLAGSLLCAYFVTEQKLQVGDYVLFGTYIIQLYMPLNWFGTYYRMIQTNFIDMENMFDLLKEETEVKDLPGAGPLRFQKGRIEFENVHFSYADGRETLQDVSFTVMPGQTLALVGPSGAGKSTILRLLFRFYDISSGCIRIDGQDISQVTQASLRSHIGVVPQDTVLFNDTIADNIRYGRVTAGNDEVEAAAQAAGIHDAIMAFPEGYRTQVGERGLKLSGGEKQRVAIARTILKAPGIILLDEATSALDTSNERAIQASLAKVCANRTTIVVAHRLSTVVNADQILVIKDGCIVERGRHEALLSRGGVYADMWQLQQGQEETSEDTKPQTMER
Assay [16] can be described thus: AML differentiation inducers, ER-HoxA9 marrow cells – cell-based, GFP/MAC1 double positive, flow cytometry, validation set, primary screen (AID 588685;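 active = differentiation response of at least 50%, scaled between solvent and reference control, from cells with both markers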;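 note: compound exposure lasts four days before antibody staining and flow analysis; 0% = DMSO wells and 100% = 5 µM fulvestrant positive control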). The conditions noted are these: stronger effect = higher value, normalized: vehicle 0, fulvestrant 100.
Where [17] appears, read: measured here: daughter cell gate.
Where [18] appears, read: measured here: mother cell gate.
Where [19] appears, read: measured here: daughter cell gate response.
Setting [20] is: measured here: mother cell gate response.

The source made the active and inactive calls.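 Rule for the calls, unless noted: active = GFP response above 150% of the DMSO level; inconclusive = fewer than 70 events counted for a yeast strain; inactive = the rest.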

The inhibition is the relative decrease from the control value, in per cent.

Beta-adrenergic receptor kinase 1 (Homo sapiens), sequence (P25098 whole entry, looked up): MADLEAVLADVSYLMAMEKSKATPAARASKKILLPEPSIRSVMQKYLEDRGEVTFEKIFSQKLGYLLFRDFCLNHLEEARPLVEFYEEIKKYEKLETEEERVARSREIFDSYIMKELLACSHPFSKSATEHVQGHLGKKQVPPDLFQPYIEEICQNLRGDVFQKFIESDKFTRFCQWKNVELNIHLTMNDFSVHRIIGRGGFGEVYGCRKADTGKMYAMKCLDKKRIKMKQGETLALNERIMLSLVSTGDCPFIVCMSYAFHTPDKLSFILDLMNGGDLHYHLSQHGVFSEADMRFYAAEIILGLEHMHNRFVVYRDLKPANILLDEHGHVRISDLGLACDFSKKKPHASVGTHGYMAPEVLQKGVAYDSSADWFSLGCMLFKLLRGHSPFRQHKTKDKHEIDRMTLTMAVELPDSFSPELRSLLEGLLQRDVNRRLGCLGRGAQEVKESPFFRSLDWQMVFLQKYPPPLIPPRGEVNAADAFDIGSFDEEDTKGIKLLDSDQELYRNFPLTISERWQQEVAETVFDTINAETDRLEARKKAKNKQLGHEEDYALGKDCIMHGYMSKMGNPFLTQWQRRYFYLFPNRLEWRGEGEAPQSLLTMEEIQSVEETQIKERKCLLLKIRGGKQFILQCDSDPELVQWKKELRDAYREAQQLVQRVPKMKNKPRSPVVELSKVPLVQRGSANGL

Take `O=C(Nc1c(-c2ccccc2)nc2c(Br)cc(Br)cn12)c1ccco1`: the GFP response vs DMSO is 94.5% (inactive) in assay [1], 94.7% in assay [1] (setting [17]), 92.1% in [1] (setting [18]) and 103% (inactive) in [3]. For the same compound, in [2], the GFP response relative to DMSO is 92.9% (inactive). For the same compound, the GFP response, % of DMSO in assay [4] was 98.8% (inactive); in assay [5] it was 100% (inactive); in assay [5] (setting [17]), 85.2%; in assay [5] (setting [18]), 90.4%.
Regarding `CCOC(=O)c1cc(-c2ccc(/C=C3/C(=O)NC(=O)C(C#N)=C3C)o2)ccc1Cl`, the GFP response vs DMSO in [1] is 67.6% (inactive); in [1] (setting [18]), 55.4%; in assay [3], 160% (inactive). Further, the GFP response relative to DMSO was 240% (active) in assay [2], 141% in [2] (setting [19]) and 231% in [2] (setting [20]). The GFP response, % of DMSO is 104% (inactive) in assay [4], 118% (inactive) in [5], 103% in assay [5] (setting [17]) and 101% in [5] (setting [18]).
In the case of `CCOC(=O)C(C(=O)OCC)C(C(=O)OCC)N1CCOCC1` (configuration not stated), the GFP response vs DMSO in assay [1] was 74.1% (inactive); in assay [1] (setting [18]) it was 61.4%; in assay [3], 108% (inactive). Moreover, the GFP response relative to DMSO in [2] was 182% (active); in assay [2] (setting [19]), 158%; in [2] (setting [20]), 165%. Besides, the GFP response, % of DMSO in [4] is 90.2% (inactive); in assay [5] it was 86.1% (inactive); in [5] (setting [17]), 105%; in assay [5] (setting [18]), 72.5%.
`O=c1[nH]c(Cc2ccccc2)nc2c1oc1ccccc12` displayed a double positive events in [6] of 58.4%. In addition, the vesicle binding response in assay [6] was 200% (inactive). Further, the results for the inhibition in assay [7], in assay [11] and in assay [15] were -7.25% (inactive), -7.86% (inactive) and 4% (inactive), respectively. The superoxide response (% of plate) in [8] is 94% (inactive). The aptamer binding inhibition in [9] was 12% (inactive). For the same compound, the response in [10] is 0.02% (inactive); in [12] it was -2.08% (inactive). Further, the binding (% of control) in assay [13] is 97% (inactive). Further, the efflux inhibition (fraction of control) in assay [14] is -0.17 (inactive). Moreover, in assay [16], the differentiation response was -4% (inactive).
`CCCCNC(=O)c1cc2c(=O)n3cccc(C)c3nc2n(Cc2ccncc2)c1=N`: the GFP response vs DMSO in [1] is 97.2% (inactive); in [3], 102% (inactive). In assay [2], the GFP response relative to DMSO is 96.5% (inactive). Moreover, the GFP response, % of DMSO in assay [4] is 102% (inactive); in assay [5], 104% (inactive); in [5] (setting [17]), 96.4%; in [5] (setting [18]), 95.6%.
For the compound `Nc1ccc2[nH]ncc2c1`, in assay [6], the double positive events amounted to 62.1%. Further, the vesicle binding response in assay [6] is 174% (inactive). For the same compound, the inhibition is -8.62% (inactive) in assay [7], 11.5% (inactive) in [11] and -7% (inactive) in assay [15]. Besides, the superoxide response (% of plate) in assay [8] is 110% (inactive). Besides, the aptamer binding inhibition in assay [9] was 12% (inactive). The response in [10] is 20.4% (inactive); in [12] it was 1.54% (inactive). Also, the binding (% of control) in assay [13] was 104% (inactive). Moreover, in [14], the efflux inhibition (fraction of control) is 0.73 (active). For the same compound, the differentiation response in [16] was 87.2% (active).
As to `CN(C)CCCN(C(=O)c1cccs1)c1nc(-c2ccccc2)cs1`, the GFP response vs DMSO was 98% (inactive) in [1] and 102% (inactive) in assay [3]. Also, in [2], the GFP response relative to DMSO was 90.7% (inactive). In addition, the GFP response, % of DMSO in [4] was 100% (inactive); in assay [5], 101% (inactive).
For the compound `Nc1cccc2nc3ccccc3cc12`, in assay [6], the double positive events stood at 60.9%. The vesicle binding response in [6] is 235% (inactive). Also, the figures for the inhibition in [7], in assay [11] and in assay [15] were 9.1% (inactive), 2.41% (inactive) and 2% (inactive), respectively. In addition, the superoxide response (% of plate) in assay [8] was 113% (inactive). Moreover, the aptamer binding inhibition in assay [9] is 3% (inactive). Besides, the response was 2.19% (inactive) in [10] and -17.4% (inactive) in [12]. Also, the binding (% of control) in assay [13] was 102% (inactive). In addition, the efflux inhibition (fraction of control) in assay [14] was -0.04 (inactive). Further, the differentiation response in assay [16] was -6.96% (inactive).
